STK33 inh: inhibitors of human STK33 kinase; Q9BYT3; ADP-Glo luminescence, MBP substrate; inhibition, % at 12.5 µM; hit rate 0.44% among 27,000; AID 2322; in the data active = inhibition above about 20%
Target sequence (Q9BYT3 whole entry, looked up): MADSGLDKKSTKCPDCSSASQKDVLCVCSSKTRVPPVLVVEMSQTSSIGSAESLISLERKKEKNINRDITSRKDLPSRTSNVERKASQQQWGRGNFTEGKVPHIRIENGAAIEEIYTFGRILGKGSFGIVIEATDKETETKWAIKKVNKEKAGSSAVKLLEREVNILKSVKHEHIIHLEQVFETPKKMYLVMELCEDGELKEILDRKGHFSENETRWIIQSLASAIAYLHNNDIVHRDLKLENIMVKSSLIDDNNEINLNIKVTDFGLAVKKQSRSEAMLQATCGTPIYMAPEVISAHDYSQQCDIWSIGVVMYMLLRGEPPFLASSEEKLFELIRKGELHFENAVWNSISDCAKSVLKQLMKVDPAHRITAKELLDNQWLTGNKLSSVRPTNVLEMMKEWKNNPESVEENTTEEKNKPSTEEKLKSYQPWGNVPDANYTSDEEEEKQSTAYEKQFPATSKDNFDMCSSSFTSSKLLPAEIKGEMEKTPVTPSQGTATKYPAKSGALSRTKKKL
PD-1 reverse act: activators reversing PD-1 mediated T-cell inhibition | activation, % (test concentration not listed) | primary human CD4 T cells, PD-L1 beads, CellTiter-Glo 96 h | 29,000 tested, under 10 active; call rule not given here
NOMO-1 viab: STK33 inhibitor candidate reducing NOMO-1 cell viability | NOMO-1 AML viability, CellTiter-Glo luminescence, 72 h | inhibition, % (test concentration not listed) | hit rate 7.5% among 37,000; in the data active = inhibition above about 80%
Each line names hits and unclear results; the compound was inactive in the other large screens. The sample as a whole holds a higher share of hits than the screen did.

Cc1ccc([N+](=O)[O-])cc1N(CC(=O)Nc1cccc(Br)c1)S(C)(=O)=O	none
O=c1cc(-c2ccc(O)c(O)c2)oc2c(C3OC(CO)C(O)C(O)C3O)c(O)cc(O)c12 (centres undefined)	none
O=C(CCc1ccc(O)cc1)CC(CCc1ccc(O)cc1)O[C@@H]1OC[C@@H](O)[C@H](O)[C@H]1O (some centres undefined)	NOMO-1 viab 112.6
CC(=O)c1cccc(NC(=O)Nc2nn(Cc3c(F)cccc3Cl)cc2Br)c1	NOMO-1 viab 106
C[C@@H]1CN([C@H](C)CO)C(=O)c2cccc(NC(=O)Nc3ccc(C(F)(F)F)cc3)c2O[C@H]1CN(C)Cc1ccc(C(F)(F)F)cc1	NOMO-1 viab inconclusive (no result: STK33 inh)
CC(=O)c1ccc(NC(=O)CSc2nncn2C)cc1	none (no result: PD-1 reverse act, NOMO-1 viab)
Cc1cccc(C)c1NC(=S)N(CCC#N)C(C)C	none (no result: STK33 inh)
C[C@]12CCC(=O)C=C1CC[C@@H]1C2[C@@H](O)C[C@@]2(C)C1CC[C@@H]2C(=O)CO (some centres undefined)	none
COC(=O)c1cccc(NC(=O)CN(c2ccc(F)c(Cl)c2)S(C)(=O)=O)c1C	NOMO-1 viab 106
CCN(CC)S(=O)(=O)c1cccc(C(=O)NN)c1	none
C=C1C(=O)OC2/C=C(\CO)C(OC(C)=O)C/C=C(/C)CC(OC(=O)/C(C)=C\CO)C12 (centres undefined)	NOMO-1 viab 121
O=S(=O)(c1ccc(Cl)cc1)N1CCc2ccccc21	NOMO-1 viab 120.2
C[C@@H]1CN([C@@H](C)CO)C(=O)Cc2cc(NC(=O)Cc3cn(C)c4ccccc34)ccc2O[C@@H]1CN(C)Cc1ccc(Cl)c(Cl)c1	NOMO-1 viab 107
O=C(Nc1cccc(NS(=O)(=O)c2cccc([N+](=O)[O-])c2)c1)c1cccs1	none (no result: PD-1 reverse act)
CC1CCN(S(=O)(=O)c2cccc(C(=O)NC(C)(C)CO)c2)CC1	none
O=c1c(O)c(-c2ccccc2)oc2cc(O)cc(O)c12	none
C[C@H](CO)N1C[C@H](C)[C@@H](CN(C)C(=O)Nc2ccc(C(F)(F)F)cc2)Oc2c(NC(=O)Nc3ccccc3)cccc2C1=O	none (no result: STK33 inh)
C[C@@H]1CN([C@H](C)CO)C(=O)Cc2cc(NC(=O)Nc3ccccc3)ccc2O[C@@H]1CN(C)Cc1ccc(-c2ccccc2)cc1	NOMO-1 viab 107.0
Cc1ccc(S(=O)(=O)N(C)C[C@@H]2Oc3ccc(NC(=O)NC4CCCCC4)cc3CC(=O)N([C@@H](C)CO)C[C@@H]2C)cc1	NOMO-1 viab 116
C=C1C(=O)O[C@H]2[C@H]1[C@@H](OC(=O)/C(C)=C\C)C[C@]1(C)O[C@@H]1[C@H]1O[C@H]1C(=C)[C@H]2O	NOMO-1 viab 121
COc1ccc(S(=O)(=O)Nc2cccc3c2O[C@@H](CN(C)Cc2ccc(C(=O)Nc4ccccc4N)cc2)[C@H](C)CN([C@@H](C)CO)C3=O)cc1	none (no result: STK33 inh)
COC(=O)c1ccccc1NC(=O)Cn1ccc([N+](=O)[O-])n1	none
Cc1cccc(N=Cc2c(Nc3cccc(C)c3)nc3ccccn3c2=O)c1	none (no result: STK33 inh)
COc1ccc(CN(C)C[C@@H]2Oc3ccc(NS(=O)(=O)c4ccc(F)cc4)cc3CC(=O)N([C@@H](C)CO)C[C@@H]2C)cc1	none (no result: STK33 inh, PD-1 reverse act)

Assay outcomes (PubChem)
